# The list is not random: actives were taken first. Their share in the collection is about 3%.
# SENP8 block-1: SENP8 (human) protease inhibition | Q96LD8 | recombinant SENP8, Nedd8 substrate fluorescence | inhibition, % at 20 µM | hit rate 0.64% among 360,000 | AID 602440; in the data active = inhibition mostly above about 40%, no sharp cut-off; inactive = mostly below about 27%
# SENP8 block-2: SENP8 protease inhibition; Q96LD8; purified SENP8, Z-RLRGG-aminoluciferin cleavage, luminescence; inhibition, % at 10 µM; hit rate 1.2% among 330,000; in the data active = inhibition above about 50%
# C8 TRAIL sens: sensitizes caspase-8 expressing cells to TRAIL | hit rate 1% among 360,000 | inhibition (viability loss, TRAIL sensitization), % at 10 µM | NB7+C8 cells + TRAIL, ATPlite viability luminescence;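 active = compounds causing at least 50% loss of cell viability in the single-dose screen, relative to plate controls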
# SENP7 block: inhibitors of human SENP7 protease; hit rate 1.5% among 330,000; recombinant SENP7, Z-RLRGG-aminoluciferin luminescence, 40 min; inhibition, % at 5 µM;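 active = inhibition above about 50% at the single test dose, limit read from the data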;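 note: plate controls were DMSO with enzyme for no effect and no enzyme buffer wells for full effect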
# Target sequence (Q9BQF6 706-1050 limits assumed): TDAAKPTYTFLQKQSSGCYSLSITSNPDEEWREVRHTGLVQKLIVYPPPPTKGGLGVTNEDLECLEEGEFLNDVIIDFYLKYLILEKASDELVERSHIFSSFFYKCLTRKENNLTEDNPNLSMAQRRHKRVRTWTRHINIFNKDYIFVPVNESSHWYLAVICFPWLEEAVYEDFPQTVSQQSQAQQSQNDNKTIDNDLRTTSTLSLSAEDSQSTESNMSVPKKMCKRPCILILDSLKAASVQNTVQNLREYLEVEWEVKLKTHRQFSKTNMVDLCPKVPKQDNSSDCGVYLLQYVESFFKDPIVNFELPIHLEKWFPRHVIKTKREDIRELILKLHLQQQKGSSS
# SENP6 block: SENP6 protease inhibition; hit rate 1.8% among 330,000; Recombinant SENP6 catalytic domain, aminoluciferin luminescence; Q9GZR1; inhibition, % at 10 µM; AID 2599;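 active = inhibition above about 50% at the single tested dose, limit read from the data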;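 note: plate controls were DMSO wells with enzyme for no effect and DMSO wells lacking enzyme for full effect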
# PPC-1+TRAIL kill: PPC-1 cancer cell killing with TRAIL present; PPC-1 cells + TRAIL, ATPLite viability luminescence; cell killing (% activity), % at 4 µM or 5 µM; hit rate 0.41% among 220,000;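 active = cell killing above 50% in the first pass at 4 µM, then a duplicate retest at 5 µM averaging 50% or more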;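 note: plate controls were cells with TRAIL plus DMSO for no effect and medium-only wells lacking cells for full effect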
# SENP8 conf: confirmation of human SENP8 protease inhibitors; shares compounds with SENP8 block-1; purified SENP8, Nedd8-AMC/pro-Nedd8 cleavage fluorescence, 30 min; inhibition, % at 25 µM; hit rate 15% among 1,400; in the data active = inhibition mostly above about 39%, no sharp cut-off; inactive = mostly below about 34%
# Starred values were filed as active, the others as inactive; . = no result shown.
SMILES,SENP8 block-1,SENP8 block-2,C8 TRAIL sens,SENP7 block,SENP6 block,PPC-1+TRAIL kill,SENP8 conf
COc1ccc(C(=O)c2sc(Nc3ccccc3)c(C(=O)Nc3ccc(OC)c(OC)c3)c2N)cc1,50*,-3,-11,2,2,-2,11
O=C(Cn1c(=O)oc2ccccc21)N1CCN(S(=O)(=O)c2ccccc2)CC1,-2,2,5,4,11,.,.
CC(=O)NC(c1ccc(Cl)cc1)c1ccc2cccnc2c1O (centres undefined),7,.,23,.,.,.,.
CCN(N=O)c1ccc(C=C2C=Cc3ccccc32)cc1,69*,.,13,.,.,.,7
O=C(Nc1cccc(Cl)c1N1CCCC1)c1ccc([N+](=O)[O-])o1,3,0,-4,6,3,11,.
CC1Cc2ccccc2N1C(=O)COC(=O)c1ccc([N+](=O)[O-])o1 (centres undefined),42*,4,26,18,26,.,80*
CC1CC(=O)Nc2cc([N+](=O)[O-])ccc2N1 (centres undefined),44*,1,4,3,-8,20,30
CCOc1ccc(N(CC(=O)NCc2ccccc2)S(C)(=O)=O)cc1,48*,2,-15,11,-11,-17,28
COc1ccc(C(C)=O)cc1COC(=O)c1ccc(C)c(S(=O)(=O)N2CCOCC2)c1,8,-8,-1,2,2,.,.
O=[N+]([O-])c1c(Nc2ccc(O)cc2)cc(N2CCOCC2)c2nonc12,49*,-3,15,3,-13,10,29
Cc1cccc(NC(=O)COC(=O)c2ccc(C)c(S(=O)(=O)N3CCCCC3)c2)c1,10,-8,8,-6,-29,.,.
CC(C)C[C@@H]1COc2cc(N(C)CCO)ccc2S(=O)(=O)N1,-3,.,2,.,.,.,.
CN1CCc2nc(SCC(=O)Nc3ccc(OC(F)(F)F)cc3)c(C#N)c(-c3cccs3)c2C1,45*,5,-10,1,28,45,23
CCN(CC)c1ccc(C(=O)OCC(=O)Nc2ncccn2)cc1,-44,2,-11,6,1,.,.
O=[N+]([O-])c1ccc(N/N=C2\CC3CC=CC23)c([N+](=O)[O-])c1 (centres undefined),40*,-2,-10,4,-11,-10,19
Cc1ccc(C)c(Nc2c([N+](=O)[O-])ccc3nonc23)c1,45*,-8,-8,-15,-12,.,18
CCC(=O)Nc1ccc(C(=O)CSc2nc(N)cc(N)n2)cc1,15,-12,-1,4,-16,4,.
C[n+]1cccc2cccc([O-])c21,96*,.,-27,.,.,6,58*
COc1ccc(CNC(=O)Cn2cc([N+](=O)[O-])cn2)cc1,44*,-5,0,-6,-32,.,-11
Cc1ccc(NC(=O)C(=O)c2c(-c3ccccc3)cc3ccccn23)cc1S(=O)(=O)N1CCOCC1,52*,14,9,2,31,11,28
O=C(Nc1ccccc1F)c1ccc(CNS(=O)(=O)c2cccc(C(F)(F)F)c2)cc1,48*,4,-10,4,-2,32,7
O=[N+]([O-])c1cc(Cl)ccc1NCCNc1ncc(C(F)(F)F)cc1Cl,43*,0,-4,3,-17,16,13
C(=C\c1ccccc1)/CN1CCN(C(CCc2ccccc2)c2nnnn2C2CCCC2)CC1 (centres undefined),26,.,28,.,.,.,.
O=C(CNC(=O)c1ccccc1F)N/N=C/c1cccs1,42*,-11,-4,-5,-28,.,11
CC(=O)Nc1ccc(N/C=C/C(=O)c2ccco2)cc1,-51,2,5,-1,11,13,.
SMILES,SENP8 block-1,SENP8 block-2,C8 TRAIL sens,SENP7 block,SENP6 block,PPC-1+TRAIL kill,SENP8 conf
COc1ccc(NC(=O)CCCC(=O)NCCc2ccc(OC)c(OC)c2)cc1,21,3,-21,1,-3,.,.
Cc1ccc(C(=O)/C=C\C(=O)c2ccc(C)cc2)cc1,23,.,-13,.,.,24,.
CN(C(=O)c1ccc(NC(=O)C2CCN(C(=O)OC(C)(C)C)CC2)cc1)C1CCC1,15,8,-5,2,4,.,.
CC(=O)[C@@H]1[C@@H]2C(=O)N(Cc3ccccc3)C(=O)[C@@H]2C2c3ccccc3C=CN21 (some centres undefined),-189,14,-9,-1,23,2,.
O=C(COC(=O)c1ccc([N+](=O)[O-])o1)NC1CCS(=O)(=O)C1 (centres undefined),50*,3,-2,4,-8,11,89*
CCN(CC)c1ccc(NC2CC(=O)N(CCc3ccc(OC)cc3)C2=O)cc1 (centres undefined),74*,5,4,5,3,21,41

# Compound activity deposited in PubChem by Sanford-Burnham Center for Chemical Genomics.
